Our source for the potentiation and outcome values is PubChem BioAssay.

Activity calls are given as the source filed them.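 Rule for the calls: active = mean duplicate potentiation above the buffer control mean plus 5 SD of buffer wells; inactive = the rest.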

The target of the assay is Potassium voltage-gated channel subfamily KQT member 2 (Rattus norvegicus) (UniProt O88943). Kind of assay: rat KCNQ2 channel potentiation, selectivity assay for KCNQ1 potentiator project, KCNQ2-CHO-K1 cells (AID 493009).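 Note: assay conditions were tuned for KCNQ1 rather than KCNQ2 modulators; signal is max minus min fluorescence divided by baseline after thallium stimulus.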 Conditions: FluxOR thallium flux fluorescence, at 10 µM; stronger effect = higher value, scaled: buffer 0, activator control 100.
Potassium voltage-gated channel subfamily KQT member 2 (Rattus norvegicus), sequence (O88943 whole entry, looked up): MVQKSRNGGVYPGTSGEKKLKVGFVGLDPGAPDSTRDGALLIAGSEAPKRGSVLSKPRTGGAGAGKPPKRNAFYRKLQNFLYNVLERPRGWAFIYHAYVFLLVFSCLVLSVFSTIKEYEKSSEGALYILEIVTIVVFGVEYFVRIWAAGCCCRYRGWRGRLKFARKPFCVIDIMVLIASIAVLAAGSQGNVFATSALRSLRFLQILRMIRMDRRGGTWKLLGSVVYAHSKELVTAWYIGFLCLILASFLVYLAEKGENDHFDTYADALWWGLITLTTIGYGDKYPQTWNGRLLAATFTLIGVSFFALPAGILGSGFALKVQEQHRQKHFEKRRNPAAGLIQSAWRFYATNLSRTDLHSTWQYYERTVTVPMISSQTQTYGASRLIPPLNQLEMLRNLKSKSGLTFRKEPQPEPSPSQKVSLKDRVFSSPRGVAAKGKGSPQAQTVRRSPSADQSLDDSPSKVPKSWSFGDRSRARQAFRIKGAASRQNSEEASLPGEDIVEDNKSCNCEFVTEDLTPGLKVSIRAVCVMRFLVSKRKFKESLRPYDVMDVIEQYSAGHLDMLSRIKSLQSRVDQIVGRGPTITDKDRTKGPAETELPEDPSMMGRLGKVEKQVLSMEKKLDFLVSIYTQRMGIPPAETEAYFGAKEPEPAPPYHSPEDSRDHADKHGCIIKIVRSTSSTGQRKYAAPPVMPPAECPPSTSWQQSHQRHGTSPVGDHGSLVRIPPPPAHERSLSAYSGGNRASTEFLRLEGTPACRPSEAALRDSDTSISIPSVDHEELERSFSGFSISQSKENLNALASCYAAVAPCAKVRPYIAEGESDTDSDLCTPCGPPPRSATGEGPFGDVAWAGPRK
For the compound `CC12CCC(C/C1=N\N=C1\NC(=O)/C(=C\c3ccc(Cl)cc3)S1)C2(C)C` (stereo not given), the potentiation was 204% (active). `Cc1cc(C)n(/N=C/c2cc(Cl)cc(Cl)c2O)c(=O)c1`: the outcome was inactive. For `Cn1c(=S)[nH]c2scc(-c3cccs3)c2c1=O`, the potentiation was 500% (active). On to `CCc1ccc(/C=N/NC(=O)Cc2cccn2C)cc1`, for which the result was inactive. As for `CCN(CC)C(=S)NC(=O)c1ccc(Cl)cc1Cl`, the potentiation is 196% (active). `COc1ccc(-c2nc3ccc(C(=O)NCC(OC)OC)cc3nc2-c2ccc(OC)c(OC)c2)cc1OC`: the outcome was inactive. On the same count and under the same terms, the result for `OC(CNC1CCCCC1)COCCOc1ccc(Br)cc1` (stereo not given) reads “inactive”; that for `Cc1ccc(C)c2sc(NC(=O)c3nc4ccccc4s3)nc12`, “inactive”. With `CCC(=O)Nc1cc(-c2nn3c(C)nnc3s2)ccc1C`, the result was inactive. `COc1ccccc1NC(=O)Cn1cnc2c(oc3nc4c(cc32)CCCC4)c1=O`: the result was inactive.

For `O=C(c1ccc(COc2ccc(Cl)cc2)o1)N1CCN(Cc2ccc3c(c2)OCO3)CC1`, the result was inactive. Consider `O=C(NC(=S)N1CCc2ccccc21)c1ccco1`, for which the potentiation was 226% (active). With `COCCCNC(=O)CC(NS(=O)(=O)c1ccc(F)cc1)c1ccc(OC)cc1` (stereo not given), the result was inactive.

As for `O=C(CC1C(=O)NCCN1Cc1cccc(F)c1)NCCCN1CCCC1=O` (stereo not given), the outcome was inactive.

As for `CC(C)(C)NC(=O)C(=O)NNC(=O)c1cccc(Br)c1`, the potentiation was 229% (active).

Consider `O=C(Nc1cccc(NC(=O)c2c(F)cccc2F)n1)c1c(F)cccc1F`, for which the outcome was inactive. Still for that read-out and setting: the result for `CCOC(=O)c1oc2c(CN3CCCCC3C)c(O)ccc2c(=O)c1-c1ccc(OC)c(OC)c1` (stereo not given) reads “inactive”. Turning to `Cc1nn2c(c1-c1ccccc1)NC1=C(C(=O)CCC1)C2c1ccccc1` (stereo not given), the outcome was inactive. Turning to `CSc1nc(C)c2c(n1)N(c1ccc(C(C)C)cc1)CC2`, the result was inactive. For the compound `CC1CCc2sc(-c3n[nH]c(=S)o3)cc2C1` (stereo not given), the potentiation is 179% (active).

As to `CCOc1ccc(/C=C2/SC(=O)NC2=S)cc1`, the potentiation is 379% (active). On to `COC(=O)c1ccc(COC(=O)c2ccccn2)cc1`, for which the potentiation was 157% (active). Turning to `Cc1cc(NC(c2cccnc2)c2c(C)[nH]c3ccccc23)no1` (stereo not given), the outcome was inactive. Turning to `Cc1ccc(N=Nc2ccc(O)c3ncccc23)cc1C`, the potentiation is 190% (active). Regarding `CC(C)(C)c1cc(-c2csc(Nc3ccccc3)[n+]2Cc2ccc(C(=O)O)cc2)cc(C(C)(C)C)c1O`, the potentiation is 198% (active). Regarding `Cc1ccc2nc(NC(=S)NC(=O)c3ccco3)sc2c1`, the potentiation is 325% (active). On the same count and under the same terms, with `CC1Cc2ccccc2N1C(=S)NC(=O)c1cccc(Br)c1` (stereo not given) the figure was 576% (active). Consider `COc1ccccc1OCCSc1nc2ccccc2n1CCC(=O)O`, for which the outcome was inactive.

`Cc1cccc(N=Cc2cc(Br)cc(Cl)c2O)c1`: the result was inactive. As to `CC(=O)O[C@H]1CSC[C@H]1NC(=O)c1ccccc1`, the result was inactive. Take `CC(C)N(Cc1ccccc1)C(=S)NC(=O)C1(C)CC1(Cl)Cl` (stereo not given): the potentiation is 354% (active).

On to `O=C(NCC1CCCO1)c1ccc2c(c1)S(=O)(=O)c1ccccc1C2=O` (stereo not given), for which the result was inactive.

As to `C=CCOc1ccc(/C=C2\SC(=S)N(NS(=O)(=O)c3ccc(C)cc3)C2=O)cc1`, the potentiation is 852% (active). On to `O=C(NC(=S)N1CCc2ccccc21)c1ccccc1Br`, for which the potentiation was 490% (active).

`CCN(CC)S(=O)(=O)c1cccc(C(=O)N[C@H](C(=O)NNC(=O)c2ccccc2)C(C)C)c1`: the result was inactive. As for `Oc1ccc(CN2CCCCC2)c2cccnc12`, the potentiation was 144% (active). With `Cc1ccc(-c2ccc(=O)n(Cc3cccc(Br)c3)n2)cc1`, the outcome was inactive. Regarding `CC(C)c1ccc(NC(=O)C2CC(=O)N=C(N)S2)cc1` (stereo not given), the potentiation was 227% (active). `COc1ccc(/C=C2\SC(=Nc3ccccc3OC)NC2=O)cc1`: the outcome was inactive. Same read-out and setting: the result for `CC(CCc1ccccc1)NC(=O)COc1cc(F)ccc1[N+](=O)[O-]` (stereo not given) reads “inactive”.
